Measurements: the supplement of paper PMC10338343
± gives the standard deviation.

tested on: MILI (PIWIL2) piRISC loaded with L1MC piRNA (26 nt); test: pre-steady-state target cleavage rate (min^-1); guide: L1MC piRNA 5'p-UAACUAAAUACUAUGCAAGCUGUAGG; MIWI and MILI are mouse PIWI proteins and EfPiwi is from a freshwater sponge; tags in brackets are library labels; higher = faster piRNA-guided slicing of the target; conditions: auxiliary factor: 500 nM mouse GTSF1
Outline: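 The pre-steady-state cleavage rate was derived from a burst-and-steady-state fit of Cleave-'n-Seq data. For these assays, 1 nM active affinity-purified piRISC loaded with a single synthetic guide was mixed with […] a transcribed, DNA-blocked target RNA library in HEPES–potassium acetate buffer at 33 °C, with or without 500 nM GTSF1 partner protein, for 0–8 or 0–960 min. Sequencing counts of uncleaved targets were normalised to depth and to weakly complementary targets, and k3 was capped at 0.0001 min^-1 after three trials were pooled.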
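Also: 1 nM active piRISC with 0.1 nM target library at 33 °C single turnover.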

| Sequence | pre-steady-state target cleavage rate |
| --- | --- |
| UCCUGGAUGAGCUUGCAUAGUAUAUAGUAA | 0.163 ± 0.039 |
| UCCUGCUACACCUUGCAUAGUAUUUAGAAA | 0.169 ± 0.036 |
| UCCUGGAACAGGAAGCAUAGUAUUUUCAAA | 0.00836 ± 0.0043 |
| UCCUGGAUGUGCAAGCAUAGUAUUUAGUAA | 0.0583 ± 0.013 |
| UCCUGGAUCAGCAACCAUAGUAUUUAGUUA | 0.116 ± 0.013 |
| UCCUGGAUGUCCUUGCAUAGUAUUUACAAA | 0.0869 ± 0.025 |
| UCCUGGAUGUGCUUGCAUAGUAAAAAGUUA | 0.0196 ± 0.0079 |
| UCCUGGAACAGCUUGCAUACUAUAUAGUUA | 0.0332 ± 0.0099 |
| UCCUGGUACAGCUUGCAUAAGUAUUUAGUUA | 0.00838 ± 0.0052 |
| UCCUCCUACAGCUUGCAUAGAAAUUAGUUA | 0.0406 ± 0.0085 |
| UCCUGCUACAGCUUGCAAUGUAUUUAGUAA | 0.124 ± 0.023 |
| UCCUGGUACAGCUUCGAUAGUAUUUAGAAA | 0.0453 ± 0.014 |
| UCCUCCUAGUGCUUGCAUAGUAUUUAGAAA | 0.0113 ± 0.0046 |
| UCCUGGAUGUCGAACGAUGGUAUUUAGUUA | < 0.0001 |
| UCCUGGAUGAGGAAGCAUAGUAUUUAGUAA | 0.0509 ± 0.013 |
| UCCUGGAUGUCCUUGGAUAGUAUUUAGAUA | 0.129 ± 0.035 |
| UCCUGGAAGAGCUUGCAUAGUAUUUACUUA | 0.0737 ± 0.02 |
| UCCUGGAUGUCGAAGCAUAGUAUUUCGUUA | 0.00855 ± 0.0046 |

| Sequence | pre-steady-state target cleavage rate |
| --- | --- |
| UCCUCCUACAGCUUGCAUAGUUAAUACAAA | 0.014 ± 0.0056 |
| UCCUCCUACAGCUUGCAAAGUAUUUACAAA | 0.0935 ± 0.021 |
| UCCUGGAUGUGCUUGCAUAGUAUUAAGAAA | 0.00586 ± 0.0036 |
| UCCUGGAUCAGGAAGCAUAGUAUUUACAAA | 0.00413 ± 0.0036 |
| UCCUGGAUGUCCUUGCAUAGUAUUUAUGUUA | 0.0185 ± 0.0059 |
| UCCUGCUACAGGUUGCAUAGUAUUUACUUA | 0.0231 ± 0.011 |
| UCCUCCUACAGCUUGCAUAGAUAUUAGAAA | 0.00453 ± 0.0044 |
| UCCUGGAACACCUUGCAUAGUAUUUACAAA | 0.071 ± 0.02 |
| UCCUGGAUGUCCUUGCAUAGUAUUUUCUUA | 0.0376 ± 0.011 |
| UCCUGGAUGUGCUUGCAUAGUAUUUAGGUA | 0.0373 ± 0.011 |
| UCCUGGAUGAGCUUGCAUAGUAUUAACAAA | 0.00849 ± 0.0045 |
| UCCUGGAUGACGAUGCAUAGUAUUUAGUAA | 0.128 ± 0.016 |
| UCCUGGAUGUGCUUGCAUAGAAUUUAGUAA | 0.00482 ± 0.0043 |
| UCCUGGUUCAGCUUGCAUAGUAUUUACAAA | 0.0698 ± 0.021 |
| UCCUGGAACAGCUUGCAAUCUAUUUAGUUA | 0.0258 ± 0.0054 |
| UCCUGGAUGUCCUUGCAAUGUAUUUAGUAA | 0.0086 ± 0.0045 |
| UCCUGGAUCACCUUGCAUAGUAUUUACAAA | 0.131 ± 0.031 |

same assay, conditions: auxiliary factor: none (no GTSF1)

| Sequence | pre-steady-state target cleavage rate |
| --- | --- |
| UCCUGGAUGUCGAACCAUUGUAAUUAGUUA | < 0.0001 |
| UCCUGGAUGUCGAACCAAGUAUUUAGUUA | < 0.0001 |
| UCCUGGAUGUCCAACCAUAGUAUUUAGUAA | < 0.0001 |
| UCCUGGAUGUCGAUGCAUAGAUAAAUCAAA [g11:g17:cont:t1A] | < 0.0001 |
| UCCUGGAUGUCGAACCAUAGUCAUUUAGUUA | < 0.0001 |
